Data on seven compounds can be found in PubChem BioAssay (NCATS).

What all share (test): qHTS profiling for inhibitors of Plasmodium falciparum proliferation (AID 504749); also: nearly all actives have a fitted effect of over 60% in size
Common to all, as to conditions: P. falciparum in erythrocytes, SYBR Green DNA, 72 h; series mostly up to 28.7 µM

In one assay the test system is CP238. An outline of the steps:
(§1)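 P. falciparum-infected erythrocytes (0.3% parasitemia, 2.5% hematocrit final) were exposed to compounds for 72 h at 37 C in 5% CO2, then lysed with SYBR Green buffer overnight at room temperature; parasite DNA fluorescence was normalized to artemisinin and DMSO controls.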

Another assay deals with CP247. The method in brief:
as §1

The test system of the next assay is CP250. An outline of the steps:
as §1

In a further assay the test system is CP252. The method in brief:
as §1

In the next assay the test system is CP256. The method in brief:
as §1

The next assay has as its system CP260. The method in brief:
as §1

The test system of a further assay is CP262. An outline of the steps: as §1
A further assay has as its system CP265. The method in brief: as §1
Another assay relates to CP268. The method in brief: as §1
Another assay deals with CP269. The method in brief:
as §1

The test system of a further assay is CP286. The method in brief: as §1
Another assay has as its system CP291. The method in brief:
as §1

In the next assay the test system is CP297. The method in brief:
as §1

A further assay has as its system CP305. The method in brief: as §1
A further assay concerns CP315. The method in brief: as §1
Another assay deals with CP325. An outline of the steps: as §1
In the next assay the test system is CP329. The method in brief: as §1
The test system of another assay is CP335. An outline of the steps:
as §1

Another assay relates to DFO2036. The method in brief: as §1
The test system of another assay is CP266. The method in brief:
as §1

Records with an inconclusive call do not appear. Calls of active or inactive are those of the source. Calls follow the shape of the dose curve; as a rule, active = well fitted inhibition curve with a large enough effect; inconclusive = small, poorly fitted or top-dose-only effect; inactive = flat fitted curve, though single readings scatter. Numbered stars: 1 amine (or outer) side, 2 acyl side, 3 side chain; on linkers, the order of the positions; unused ones are H or OH. Bridge positions count the residues as written; N and C are the ends. Square brackets hold non-standard residues; d marks the D form. Peptide text beside a SMILES is read from it. I, II: the chains in the order shown. Actinocin(9to1) = Cc1c2oc3c(C)ccc(C(=O)[*:1])c3nc-2c(C(=O)[*:2])c(N)c1=O; NMeV = CN[C@H](C(=O)O)C(C)C; Sar = CNCC(=O)O
Potency is read from the fitted curve at half-maximal effect.

Turning to `O=C1c2ccccc2C(=O)C1c1ccccc1`, the Potency result in the assay with CP238, with CP247, in the assay with CP250, with CP252, in the assay with CP256 and in the assay on CP260 was “inactive” in each case. In addition, the Potency entry in the assay with CP262, with CP265, in the assay on CP268, with CP269, in the assay on CP286 and in the assay with CP291 was “inactive” each time. The Potency entry with CP297, in the assay on CP305, in the assay with CP315, in the assay with CP325, in the assay with CP329 and in the assay with CP335 was “inactive” throughout. In addition, the Potency result in the assay with DFO2036 was “inactive”.

With `O=S1(=O)c2cccc3cccc(c23)N1CCCN1CCN(c2ccc(F)cc2)CC1`, the Potency entry in the assay with CP238, in the assay on CP247, in the assay with CP250, in the assay with CP252, in the assay with CP256 and in the assay on CP260 was “inactive” each time. In addition, the Potency entry in the assay with CP262, with CP265, in the assay with CP266, in the assay on CP268, with CP269 and in the assay with CP286 was “inactive” throughout. Moreover, the Potency result with CP297, with CP305, in the assay with CP315, in the assay with CP325, in the assay on CP329 and in the assay with CP335 was “inactive” each time. Further, the Potency entry in the assay on DFO2036 is “inactive”.

Turning to `COc1ccc(/C=C/C(=O)c2ccc(OC)cc2OC)cc1`, the Potency in the assay with CP238 is 11.2 µM (active); in the assay on CP247 it was 4.47 µM (active); in the assay on CP250, 5.62 µM (active); with CP252, 5.01 µM (active); in the assay with CP256 it was 2.24 µM (active); with CP260, 8.91 µM (active). In addition, the Potency in the assay on CP262 was 5.36 µM (active); with CP265 it was 5.01 µM (active); with CP266 it was 7.57 µM (active); in the assay on CP268, 13.5 µM (active); in the assay on CP269, 9.53 µM (active); in the assay with CP286, 10 µM (active). Moreover, the Potency in the assay on CP291 was 8.49 µM (active); in the assay on CP297 it was 8.49 µM (active); with CP305 it was 6.01 µM (active); with CP325, 12 µM (active); in the assay on CP335, 6.75 µM (active); with DFO2036, 7.94 µM (active).

Consider `Oc1ccc(Cl)cc1Sc1cc(Cl)ccc1O`, for which the Potency entry in the assay with CP238, in the assay on CP247, with CP250, with CP252, with CP256 and with CP260 was “inactive” throughout. In addition, the Potency entry with CP262, in the assay on CP265, in the assay with CP266, with CP268, with CP269 and with CP286 was “inactive” in each case. Moreover, the Potency result in the assay on CP291, with CP305, in the assay on CP315, with CP325, in the assay on CP329 and with DFO2036 was “inactive” each time.

On to `CC(C)COC(=O)c1ccc(N)cc1`, for which the Potency result in the assay on CP238, with CP247, with CP250, with CP252, in the assay with CP256 and in the assay on CP260 was “inactive” throughout. For the same compound, the Potency result in the assay on CP262, in the assay with CP265, in the assay with CP266, in the assay with CP268, in the assay with CP286 and in the assay with CP297 was “inactive” throughout. For the same compound, the Potency entry in the assay with CP305, in the assay on CP315, in the assay on CP335 and with DFO2036 was “inactive” each time.

Take `Cc1cc(N)c2cc(NC(=O)Nc3ccc4nc(C)cc(N)c4c3)ccc2n1`: the Potency is 12.6 µM (active) with CP238; 12.6 µM (active) in the assay on CP247; 11.2 µM (active) in the assay on CP250; 1.78 µM (active) with CP256; 5.62 µM (active) in the assay on CP260; 4.78 µM (active) with CP262. The Potency was 7.08 µM (active) in the assay with CP265; 2.39 µM (active) with CP269; 4.47 µM (active) with CP286; 4.26 µM (active) in the assay on CP291; 4.78 µM (active) in the assay with CP297; 3.79 µM (active) with CP305. For the same compound, the Potency in the assay on CP315 is 7.57 µM (active); in the assay with CP329 it was 1.69 µM (active); in the assay on CP335 it was 7.57 µM (active); in the assay with DFO2036, 5.62 µM (active). The Potency entry in the assay with CP252 is “inactive”.

Regarding `Cc1c2oc3c(C)ccc(C(=O)N[C@@H]4C(=O)N[C@H](C(C)C)C(=O)N5CCC[C@H]5C(=O)N(C)CC(=O)N(C)[C@@H](C(C)C)C(=O)O[C@@H]4C)c3nc-2c(C(=O)N[C@@H]2C(=O)N[C@H](C(C)C)C(=O)N3CCC[C@H]3C(=O)N(C)CC(=O)N(C)[C@@H](C(C)C)C(=O)O[C@@H]2C)c(N)c1=O` (I: T[dV]P[Sar][NMeV] / II: T[dV]P[Sar][NMeV]; ester I:1-I:C, II:1-II:C; linker I:N-II:N via Actinocin(9to1)), the Potency is 0.0018 µM (active) in the assay on CP238; 0.0071 µM (active) in the assay on CP247; 0.0035 µM (active) with CP250; 0.0056 µM (active) with CP252; 0.0079 µM (active) with CP256; 0.0035 µM (active) with CP260. Besides, the Potency in the assay on CP262 was 0.0034 µM (active); in the assay on CP266, 0.0085 µM (active); with CP268 it was 0.0067 µM (active); in the assay on CP269, 0.006 µM (active); in the assay with CP286, 0.0035 µM (active); with CP291, 0.0054 µM (active). The Potency was 0.006 µM (active) in the assay on CP297; 0.0054 µM (active) in the assay on CP305; 0.0076 µM (active) in the assay on CP315; 0.0054 µM (active) with CP325; 0.006 µM (active) in the assay on CP329; 0.0019 µM (active) in the assay with CP335. Also, the Potency in the assay with DFO2036 is 0.0032 µM (active).
